AMA1 RON2 block: disrupts binding of P. falciparum AMA1 to RON2; AlphaScreen AMA1-biotinylated RON2 peptide binding; Potency, µM (doses to about 58.2 µM), for inactives: at the highest dose activity change, negative = inhibition, hits mostly inhibitors; 0.2% of 360,000 active; AID 720542;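 note: potency is the fitted concentration of half-maximal effect; 0% = vehicle wells and -100% = peptide control; nearly all actives have a fitted effect of over 45% in size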
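AMA1 (3D7) with his tag at 25 nM final met compounds first, then biotinylated RON2 peptide at 25 nM; detection used donor plus acceptor beads, 10 µg/mL apiece, read by AlphaScreen after 30 min at room temperature.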
Pf growth 96h: inhibits malaria parasite growth, 96 h. P. falciparum luciferase reporter growth, 96 h. 6.9% of 320,000 active. Potency, µM (top dose mostly 28.7 µM), for the others: at the highest dose activity change, negative = inhibition, most hits filed as inhibitors; note: potency is the fitted concentration of half-maximal effect; % is set by controls: 0 for no effect and ±100 for the full control effect
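Infected RBCs, 2% Hct / 0.05% parasitemia final; luciferase-reporter P. falciparum; cpd 96 h, 37 C, 5% CO2; luciferase detection reagent; luminescence.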
Pf growth 48h: P. falciparum growth inhibition at 48 hours (one generation). AID 504832. Potency, µM (series often up to 28.7 µM), without a hit: top-dose activity change, negative = inhibition, actives largely listed as inhibitors. P. falciparum luciferase growth in erythrocytes, 48 h. 5.9% of 310,000 active; note: potency is the fitted concentration of half-maximal effect; % is set by controls: 0 for no effect and ±100 for the full control effect
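Erythrocytes infected with P. falciparum carrying an integrated firefly luciferase reporter (2% hematocrit, 0.1% parasitemia final) were exposed to compounds in RPMI 1640 with 0.5% Albumax at 37 C, 5% CO2. Growth inhibition was scored as reduced luminescence.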
HCV inhibitor: HCV inhibition; AID 651820; 3.4% of 340,000 active; Huh7.5.1 HCVcc-Cre infection, luciferase reporter, 44 h; Potency, µM (top dose mostly 41.8 µM), for inactives: at the highest dose activity change, negative = inhibition, usual class: inhibitors; note: potency is the fitted concentration of half-maximal effect; % is set by controls: 0 for no effect and ±100 for the full control effect
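Cells seeded at 1,000/well and cultured 4 h, then compounds added followed by HCVcc-Cre virus (~0.5 moi). After 44 h further culture, luciferase substrate was added, plates held 15 min at room temperature, and luminescence read for 15 sec.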
Shiga toxin inh: inhibitors of Shiga toxin in Vero cells | Vero cells, Shiga toxin protein synthesis inhibition reporter | inhibition, % at 38.7 µM | 9.2% of 290,000 active | AID 2315; in the data active = inhibition mostly above about 28%, no sharp cut-off; inactive = mostly below about 43%; note: 0% is about no effect
Cycloheximide cs: counter-screen for Shiga toxin inhibitors: cycloheximide protein synthesis inhibition | cell reporter, cycloheximide protein synthesis inhibition counterscreen | max response, % | 12% of 300,000 active; in the data active = max response mostly above about 13%, no sharp cut-off; inactive = mostly below about 14%; note: read at 38.3 µM for the half of the compounds with a filed dose; 0% is about no effect
* marks the source's active call; other numbers are inactive results; ? = inconclusive; / = not tested or not shown; [ ] = remark or other dose. The list is not random: actives were taken first. Their share in the collection is about 21%. Unless noted, calls come from the whole dose curve; as a rule, active = well fitted curve in the direction sought with a large enough effect; inconclusive = small, poorly fitted or top-dose-only effect, or another doubt; inactive = no such curve, though single readings can be large; an effect the other way counts as inactive or inconclusive.

SMILES	AMA1 RON2 block	Pf growth 96h	Pf growth 48h	HCV inhibitor	Shiga toxin inh	Cycloheximide cs
O=C(CCCn1c(=O)c2cccn2c2cccnc21)NCCc1ccc(Cl)cc1	-10%	?	?	?	-12	0
CC1CC(C)(C)CC2(C1)NC(=O)N(CC(=O)N1CCN(Cc3ccc(C#N)cc3)CC1)C2=O (configuration not stated)	5%	2%	-28%	1.4µM*	/	/
Cc1ccc(NC(=O)C2=C(c3ccccc3)S(=O)(=O)CCS2(=O)=O)cc1	1%	0%	0%	11µM*	22	34*
CCCCNC(=O)NS(=O)(=O)c1ccc(NC(=O)CCC(=O)c2cccs2)cc1	-5%	45%	-2%	17%	8	-1
CC(C)c1ccc(-c2nnn(CCC(=O)O)n2)cc1	1%	?	?	33%	-19	-4
O=C(COc1ccc2c3c(c(=O)oc2c1)CCCC3)N1CCN(c2ccccc2)CC1	1%	?	-2%	?	-4	-3
COc1ccc(-c2cc(-c3ccc(OC)cc3)[nH]n2)cc1	-4%	-15%	/	?	40	35*
COc1ccc(N(CC(=O)N2CCN(c3ccc(F)cc3)CC2)S(=O)(=O)c2c(C)noc2C)cc1	-2%	1.9µM*	?	13%	0	-1
CC(NC(=O)c1cc2c(s1)CS(=O)(=O)C2)c1ccccc1 (configuration not stated)	0%	52%	11%	5%	-5	-10
Cc1onc(-c2ccccc2)c1C(=O)NCCSCc1ccco1	-6%	/	/	0%	/	/
CC(NS(=O)(=O)c1c(N)n(C)c(=O)n(C)c1=O)c1ccccc1 (configuration not stated)	-8%	2%	3%	1%	57*	29*
Cc1cccc(C(=O)NCCC(=O)Nc2nc(C)c(Cc3ccc4c(c3)OCO4)s2)c1	-7%	-2%	-2%	10%	16	9
COc1ccc(CNc2nc3nc(C)c(Cl)c(C)n3n2)cc1OC	-7%	/	/	10%	/	/
Cc1ccccc1CC(=O)N1CCOCC1	0%	42%	9%	1%	-3	-2
CC(=O)Nc1ccn(C2OC(C(COC(C)=O)NC(=O)C(COCc3ccccc3)NC(=O)OC(C)(C)C)C(OC(C)=O)C2OC(C)=O)c(=O)n1 (configuration not stated)	/	/	/	/	-4	-1
C[C@@H](NC(=O)C(=O)c1c[nH]c2ccccc12)c1ccccc1	-5%	/	/	-21%	/	/
C=CC#CC1(O)CC(C)N(C)CC1C (configuration not stated)	3%	-10%	0%	25%	32	2
Cn1cc(Br)c(C(=O)NNC(=O)Nc2ccccc2C(F)(F)F)n1	90%	33%	19%	35%	51	26*
CC(C)Sc1nc2ccc(N3C(=O)C4CCCCC4C3=O)cc2s1 (configuration not stated)	4%[2.32 µM]	17%	13%	2%	24	24*
COc1ccccc1CN1CCC(n2nccc2NC(=O)CCc2ccccc2)CC1	-7%	?	?	1%	12	2
COc1ccc(C(=O)Nc2ccc(-c3nnn(CC(=O)NCc4ccco4)n3)cc2)cc1	-7%	24%	2%	8%	-5	-3
CCn1ccc(C(=O)Nc2ccccc2SC)n1	-20%	42%[5.75 µM]	41%	-11%	88*	33*
O=C(Cc1ccccc1F)Nc1cc(S(=O)(=O)N2CCCCC2)ccc1N1CCOCC1	-6%	/	/	/	/	/
c1cnc(SCCCOc2ccc3ccccc3c2)nc1	100%	/	53%	-2%	77	31
CN(CC(=O)Nc1ccc(F)cc1)C(=O)c1ccc(OCc2cn3ccccc3n2)cc1	10%	/	/	2%	/	/
Cc1ccc(NC(=O)Cc2ccc3c(c2)CCCC3)cc1C	6%	-1%	-7%	-4%	-14	23*
COc1ccc(C2C(C(C)=O)=C(C)N=c3s/c(=C\c4cc(C)n(C)c4C)c(=O)n32)c(OC)c1 (configuration not stated)	-26%	8.3µM*	9.3µM*	-16%	15	-3
COC(=O)c1ccccc1NC(=O)CSc1nncn1C	-1%	-4%	12µM*	7%	4	3
Cc1ccc(Cn2ccc(NC(=O)CCSc3nc(-c4ccco4)cc(C(F)(F)F)n3)n2)cc1	14%	/	10µM*	11µM*	10	5
